Measurements reported in the supplement of paper PMC11732987, “Enantioselective OTUD7B fragment discovery through chemoproteomics screening and high-throughput optimisation” (Communications Chemistry, 2025).

Experiments:
Experiment in all cases: log2 ratio of Biotin-Ahx-Ub-VS probe labelling (fragment/DMSO); higher = less target engagement (more negative = stronger competition), active = hit call of the paper (q ≤ 0.05, log2 ratio ≤ -1)
Settings in all cases: compound concentration: 200 uM; treatment time: 3 h
ALG13 = target: T1, ALG13 (UniProt Q9NP73)
T1 sequence (whole entry): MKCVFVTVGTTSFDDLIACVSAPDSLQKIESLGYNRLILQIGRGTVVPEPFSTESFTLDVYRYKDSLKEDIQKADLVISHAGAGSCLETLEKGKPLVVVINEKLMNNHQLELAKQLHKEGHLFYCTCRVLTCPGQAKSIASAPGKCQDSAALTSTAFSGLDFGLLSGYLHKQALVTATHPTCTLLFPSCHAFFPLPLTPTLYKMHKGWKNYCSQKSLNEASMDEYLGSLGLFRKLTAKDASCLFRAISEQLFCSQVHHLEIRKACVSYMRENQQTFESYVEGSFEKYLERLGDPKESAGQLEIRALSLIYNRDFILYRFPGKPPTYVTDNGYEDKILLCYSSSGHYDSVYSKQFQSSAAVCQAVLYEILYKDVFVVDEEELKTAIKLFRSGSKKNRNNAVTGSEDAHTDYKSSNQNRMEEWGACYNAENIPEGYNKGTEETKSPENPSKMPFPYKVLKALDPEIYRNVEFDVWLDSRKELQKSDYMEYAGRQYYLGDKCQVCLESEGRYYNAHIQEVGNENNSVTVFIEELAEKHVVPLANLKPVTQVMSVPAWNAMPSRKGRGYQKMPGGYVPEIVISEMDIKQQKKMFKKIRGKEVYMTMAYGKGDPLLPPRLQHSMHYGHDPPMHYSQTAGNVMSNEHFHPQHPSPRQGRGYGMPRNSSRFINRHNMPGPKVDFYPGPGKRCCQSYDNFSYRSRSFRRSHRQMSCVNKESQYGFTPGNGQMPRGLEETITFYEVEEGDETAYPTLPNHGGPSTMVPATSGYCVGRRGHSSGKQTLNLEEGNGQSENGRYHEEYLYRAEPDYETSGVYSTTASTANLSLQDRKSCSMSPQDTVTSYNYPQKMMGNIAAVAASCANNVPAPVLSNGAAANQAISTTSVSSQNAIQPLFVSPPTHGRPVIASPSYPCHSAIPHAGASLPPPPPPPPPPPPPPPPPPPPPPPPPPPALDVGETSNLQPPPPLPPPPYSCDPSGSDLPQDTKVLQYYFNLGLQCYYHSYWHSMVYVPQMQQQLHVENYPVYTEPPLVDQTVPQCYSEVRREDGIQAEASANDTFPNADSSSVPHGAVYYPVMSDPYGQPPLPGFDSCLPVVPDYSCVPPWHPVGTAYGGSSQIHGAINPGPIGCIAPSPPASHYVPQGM
In short: (§1)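 Fragment (200 µM) or vehicle was incubated for 3 h with triplicate HEK293T lysate samples of 495 µg, which were then treated with Biotin-Ahx-Ub-VS at 0.5 µM final for 1 h. Labelled DUBs were enriched on NeutrAvidin, digested with LysC and trypsin, and analysed by diaPASEF LC-MS/MS. Values are average log2 fragment/vehicle ratios from an unpaired t-test on global-median-normalised Spectronaut label-free quantities, using proteins with ≥2 unique peptides.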

ATXN3 = ATXN3 (UniProt P54252)
In short: as §1

BAP1 = target: T2, BAP1 (UniProt Q92560)
T2 sequence (whole entry): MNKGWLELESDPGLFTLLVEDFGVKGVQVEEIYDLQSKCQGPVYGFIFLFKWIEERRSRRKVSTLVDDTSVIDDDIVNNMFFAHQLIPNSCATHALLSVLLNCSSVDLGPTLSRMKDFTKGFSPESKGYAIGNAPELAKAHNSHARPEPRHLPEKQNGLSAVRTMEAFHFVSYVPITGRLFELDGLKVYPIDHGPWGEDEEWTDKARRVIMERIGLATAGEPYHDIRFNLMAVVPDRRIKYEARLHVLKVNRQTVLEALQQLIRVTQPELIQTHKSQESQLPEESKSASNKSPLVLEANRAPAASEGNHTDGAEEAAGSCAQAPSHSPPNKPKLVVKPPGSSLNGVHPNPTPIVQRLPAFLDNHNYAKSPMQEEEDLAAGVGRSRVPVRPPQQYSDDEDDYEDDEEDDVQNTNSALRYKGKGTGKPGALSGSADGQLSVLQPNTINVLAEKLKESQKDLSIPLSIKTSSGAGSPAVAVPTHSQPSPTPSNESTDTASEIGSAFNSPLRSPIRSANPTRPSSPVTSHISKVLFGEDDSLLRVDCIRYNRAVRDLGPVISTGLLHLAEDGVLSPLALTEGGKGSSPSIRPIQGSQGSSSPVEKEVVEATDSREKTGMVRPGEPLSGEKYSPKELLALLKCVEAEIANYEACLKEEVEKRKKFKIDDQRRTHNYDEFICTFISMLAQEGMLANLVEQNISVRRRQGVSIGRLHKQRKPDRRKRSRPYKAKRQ
In short: as §1

EIF3F = EIF3F (UniProt O00303)
In short: as §1

EIF3H = EIF3H (UniProt O15372)
In short: as §1

FAM105A = target: T3, FAM105A (UniProt Q9NUU6)
T3 sequence (whole entry): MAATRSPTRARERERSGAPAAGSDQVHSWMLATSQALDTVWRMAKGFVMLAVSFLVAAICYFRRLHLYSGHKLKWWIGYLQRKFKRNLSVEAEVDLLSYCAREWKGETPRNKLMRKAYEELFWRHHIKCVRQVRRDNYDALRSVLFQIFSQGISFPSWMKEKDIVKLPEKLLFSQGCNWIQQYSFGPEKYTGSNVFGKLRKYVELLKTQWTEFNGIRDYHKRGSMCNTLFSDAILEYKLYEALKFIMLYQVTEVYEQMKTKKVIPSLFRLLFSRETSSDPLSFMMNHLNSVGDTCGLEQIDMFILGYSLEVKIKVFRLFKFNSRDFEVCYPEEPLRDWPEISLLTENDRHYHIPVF
In short: as §1

OTUB1 = OTUB1 (UniProt Q96FW1)
In short: as §1

OTUD4 = target: T4, OTUD4 (UniProt Q01804)
T4 sequence (whole entry): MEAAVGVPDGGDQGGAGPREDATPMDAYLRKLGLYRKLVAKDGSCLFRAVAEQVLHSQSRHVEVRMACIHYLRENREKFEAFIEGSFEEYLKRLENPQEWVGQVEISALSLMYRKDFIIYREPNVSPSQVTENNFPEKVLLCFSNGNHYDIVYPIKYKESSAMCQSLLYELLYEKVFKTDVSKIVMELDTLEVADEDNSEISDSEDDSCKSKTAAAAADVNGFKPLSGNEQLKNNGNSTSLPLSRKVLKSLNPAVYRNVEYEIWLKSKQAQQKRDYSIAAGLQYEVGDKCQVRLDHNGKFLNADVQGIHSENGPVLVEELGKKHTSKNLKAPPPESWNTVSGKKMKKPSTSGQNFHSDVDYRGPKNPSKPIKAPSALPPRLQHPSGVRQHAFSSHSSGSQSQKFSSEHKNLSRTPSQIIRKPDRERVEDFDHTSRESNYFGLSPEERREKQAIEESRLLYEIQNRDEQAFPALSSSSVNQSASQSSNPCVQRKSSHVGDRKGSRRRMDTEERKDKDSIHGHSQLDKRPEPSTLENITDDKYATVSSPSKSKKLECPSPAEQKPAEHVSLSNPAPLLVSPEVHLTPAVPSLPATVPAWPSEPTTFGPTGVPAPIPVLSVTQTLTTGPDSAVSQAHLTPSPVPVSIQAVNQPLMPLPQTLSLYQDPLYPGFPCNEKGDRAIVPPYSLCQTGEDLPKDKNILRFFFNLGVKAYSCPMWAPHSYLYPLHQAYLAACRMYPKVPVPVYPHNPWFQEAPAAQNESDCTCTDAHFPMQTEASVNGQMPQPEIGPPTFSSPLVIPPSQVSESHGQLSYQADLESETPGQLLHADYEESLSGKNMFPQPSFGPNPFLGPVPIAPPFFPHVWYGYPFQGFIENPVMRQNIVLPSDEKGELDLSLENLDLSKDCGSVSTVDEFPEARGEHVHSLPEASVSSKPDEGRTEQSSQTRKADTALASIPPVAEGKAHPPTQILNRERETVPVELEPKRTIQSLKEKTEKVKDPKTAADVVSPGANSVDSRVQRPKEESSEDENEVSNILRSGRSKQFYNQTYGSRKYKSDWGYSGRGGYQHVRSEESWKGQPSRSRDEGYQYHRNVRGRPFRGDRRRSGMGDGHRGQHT
In short: as §1

OTUD5 = target: T5, OTUD5 (UniProt Q96G74)
T5 sequence (whole entry): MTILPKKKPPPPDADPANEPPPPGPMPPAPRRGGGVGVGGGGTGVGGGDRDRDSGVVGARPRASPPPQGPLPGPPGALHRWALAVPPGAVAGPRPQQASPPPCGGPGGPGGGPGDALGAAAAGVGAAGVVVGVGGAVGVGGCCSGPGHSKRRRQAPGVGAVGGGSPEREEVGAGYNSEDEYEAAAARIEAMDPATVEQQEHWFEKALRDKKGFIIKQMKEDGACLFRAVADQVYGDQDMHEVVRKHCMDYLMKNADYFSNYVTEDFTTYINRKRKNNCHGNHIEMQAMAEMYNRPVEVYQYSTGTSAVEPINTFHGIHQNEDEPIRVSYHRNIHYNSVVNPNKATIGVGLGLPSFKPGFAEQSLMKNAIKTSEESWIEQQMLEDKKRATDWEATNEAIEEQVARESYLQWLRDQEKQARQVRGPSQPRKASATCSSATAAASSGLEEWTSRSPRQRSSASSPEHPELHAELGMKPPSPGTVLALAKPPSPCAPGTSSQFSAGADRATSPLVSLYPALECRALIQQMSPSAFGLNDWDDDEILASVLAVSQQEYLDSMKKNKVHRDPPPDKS
In short: as §1

Measured: log2 ratio of Biotin-Ahx-Ub-VS probe labelling

EIF3F, sequence (O00303 whole entry): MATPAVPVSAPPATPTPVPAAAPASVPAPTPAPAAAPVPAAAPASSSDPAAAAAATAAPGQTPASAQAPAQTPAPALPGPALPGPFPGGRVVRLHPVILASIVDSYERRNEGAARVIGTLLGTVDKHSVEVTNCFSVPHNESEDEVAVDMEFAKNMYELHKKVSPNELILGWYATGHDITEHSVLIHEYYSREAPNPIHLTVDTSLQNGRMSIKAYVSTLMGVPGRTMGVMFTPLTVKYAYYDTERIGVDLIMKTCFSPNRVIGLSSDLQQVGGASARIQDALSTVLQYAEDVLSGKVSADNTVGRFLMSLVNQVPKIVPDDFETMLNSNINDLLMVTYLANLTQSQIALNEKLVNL
OTUB1, sequence (Q96FW1 whole entry): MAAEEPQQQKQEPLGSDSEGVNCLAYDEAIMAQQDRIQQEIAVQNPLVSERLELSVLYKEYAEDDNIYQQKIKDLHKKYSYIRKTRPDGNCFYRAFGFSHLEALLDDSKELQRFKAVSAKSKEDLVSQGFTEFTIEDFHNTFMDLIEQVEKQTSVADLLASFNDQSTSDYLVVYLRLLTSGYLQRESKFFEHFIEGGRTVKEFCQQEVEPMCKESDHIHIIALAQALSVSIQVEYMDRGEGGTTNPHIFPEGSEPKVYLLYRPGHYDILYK
EIF3H, sequence (O15372 whole entry): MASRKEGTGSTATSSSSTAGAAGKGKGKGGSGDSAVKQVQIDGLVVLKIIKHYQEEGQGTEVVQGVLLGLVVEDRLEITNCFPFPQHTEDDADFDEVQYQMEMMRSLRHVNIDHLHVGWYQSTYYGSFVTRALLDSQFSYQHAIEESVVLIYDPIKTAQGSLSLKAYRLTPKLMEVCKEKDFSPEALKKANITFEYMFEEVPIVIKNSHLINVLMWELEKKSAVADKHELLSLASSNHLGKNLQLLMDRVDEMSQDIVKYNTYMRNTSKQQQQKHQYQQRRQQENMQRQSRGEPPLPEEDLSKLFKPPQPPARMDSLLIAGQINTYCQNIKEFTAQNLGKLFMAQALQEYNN
ATXN3, sequence (P54252 whole entry): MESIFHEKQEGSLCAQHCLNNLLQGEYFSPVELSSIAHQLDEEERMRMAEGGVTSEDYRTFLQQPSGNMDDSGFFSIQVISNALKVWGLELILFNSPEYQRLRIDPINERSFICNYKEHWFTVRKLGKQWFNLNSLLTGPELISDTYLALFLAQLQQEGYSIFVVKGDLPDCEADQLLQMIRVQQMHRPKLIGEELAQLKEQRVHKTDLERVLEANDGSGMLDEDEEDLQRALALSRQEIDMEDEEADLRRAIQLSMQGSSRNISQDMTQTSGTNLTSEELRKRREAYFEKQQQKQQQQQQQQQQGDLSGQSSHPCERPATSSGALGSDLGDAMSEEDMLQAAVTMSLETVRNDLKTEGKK

O=C(CN1CCN(C(=O)CCl)CC1)Nc1cccc(F)c1
inactive: ALG13 -0.606 | ATXN3 -0.412 | BAP1 -0.967 | EIF3F -0.00546 | EIF3H 0.149 | FAM105A 0.21 | OTUB1 -0.291 | OTUD4 -0.422 | OTUD5 -0.511
